Results as given in PubChem BioAssay AID1159580 (chemical genetic matrix, 2015).
Screen size: about 5,500 compounds; about 2,000 (36%) were called active. Inconclusive results (about 18%) are left out. No stated cut-off is given here; in the data, active means normalized growth mostly below about 0.91 (no sharp cut-off); inconclusive means no clear call, values can overlap the other calls; inactive means mostly above about 0.92. This is one part of the list.

Test: chemical genetic growth profiling, strain panel (AID 1159580);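 further: tested at 20 µM; growth read once vehicle control cultures reached saturation at 30 °C; 1 = growth at the plate median or of vehicle wells; lower values mean less growth of the strain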
Settings: growth OD

Measured: normalized growth

CC(C)(C)CC(C)(C)c1ccc(O)c(Cc2ccc(Cl)cc2Cl)c1
active: S. cerevisiae deletion strains, locus YOR270C, strain vph1, active compounds read low 0.766
inactive: S. cerevisiae deletion strains, locus YJR075W, strain HOC1, active compounds read low 1.01 | S. cerevisiae deletion strains, locus YKL009W, strain mrt4, active compounds read low 1.01 | S. cerevisiae deletion strains, locus YKL068W, active compounds read low 1.02 | S. cerevisiae deletion strains, locus YKL085W, strain MDH1 (second series), active compounds read low 1.01 | S. cerevisiae deletion strains, locus YKL085W, strain MDH1, active compounds read low 1.01 | S. cerevisiae deletion strains, locus YKL160W, strain elf1, active compounds read low 1 | S. cerevisiae deletion strains, locus YKL190W, strain CNB1, active compounds read low 1 | S. cerevisiae deletion strains, locus YKR001C, strain vps1, active compounds read low 1.01 | S. cerevisiae deletion strains, locus YKR026C, strain gcn3, active compounds read low 1.02 | S. cerevisiae deletion strains, locus YKR091W, strain srl3, active compounds read low 1.02 | S. cerevisiae deletion strains, locus YLL001W, strain dnm1, active compounds read low 1.04 | S. cerevisiae deletion strains, locus YLL026W, active compounds read low 1.01 | S. cerevisiae deletion strains, locus YLL041C, strain sdh2, active compounds read low 1.02 | S. cerevisiae deletion strains, locus YLR027C, strain aat2, active compounds read low 1.01 | S. cerevisiae deletion strains, locus YLR039C, strain RIC1, active compounds read low 0.985 | S. cerevisiae deletion strains, locus YLR058C, strain SHM2, active compounds read low 1.01 | S. cerevisiae deletion strains, locus YLR102C, strain apc9, active compounds read low 1.01 | S. cerevisiae deletion strains, locus YLR113W, strain HOG1, active compounds read low 1.03 | S. cerevisiae deletion strains, locus YLR221C, strain rsa3, active compounds read low 0.995 | S. cerevisiae deletion strains, locus YLR258W, strain gsy2, active compounds read low 1.02 | S. cerevisiae deletion strains, locus YLR262C, strain YPT6 (second series), active compounds read low 0.981 | S. cerevisiae deletion strains, locus YLR262C, strain YPT6, active compounds read low 0.974 | S. cerevisiae deletion strains, locus YLR268W, strain sec22, active compounds read low 1.01 | S. cerevisiae deletion strains, locus YLR320W, strain mms22, active compounds read low 1.02 | S. cerevisiae deletion strains, locus YLR330W, strain CHS5, active compounds read low 0.999 | S. cerevisiae deletion strains, locus YLR342W, strain FKS1 (second series), active compounds read low 0.995 | S. cerevisiae deletion strains, locus YLR342W, strain FKS1, active compounds read low 1.01 | S. cerevisiae deletion strains, locus YLR357W, strain rsc2, active compounds read low 1.05 | S. cerevisiae deletion strains, locus YLR370C, strain arc18, active compounds read low 1.03 | S. cerevisiae deletion strains, locus YLR371W, strain rom2, active compounds read low 1.01 | S. cerevisiae deletion strains, locus YLR384C, strain iki3, active compounds read low 1.03 | S. cerevisiae deletion strains, locus YLR418C, strain cdc73, active compounds read low 1.02 | S. cerevisiae deletion strains, locus YML016C, strain PPZ1, active compounds read low 1.01 | S. cerevisiae deletion strains, locus YML032C, strain rad52, active compounds read low 1.02 | S. cerevisiae deletion strains, locus YML120C, strain ndi1, active compounds read low 1 | S. cerevisiae deletion strains, locus YML124C, strain tub3, active compounds read low 1.02 | S. cerevisiae deletion strains, locus YMR058W, strain fet3, active compounds read low 1.01 | S. cerevisiae deletion strains, locus YMR078C, strain ctf18, active compounds read low 1.01 | S. cerevisiae deletion strains, locus YMR125W, strain sto1, active compounds read low 1.02 | S. cerevisiae deletion strains, locus YMR129W, active compounds read low 0.998 | S. cerevisiae deletion strains, locus YMR205C, strain PFK2, active compounds read low 1.01 | S. cerevisiae deletion strains, locus YMR223W, strain ubp8, active compounds read low 1.01 | S. cerevisiae deletion strains, locus YMR231W, strain pep5, active compounds read low 1.03 | S. cerevisiae deletion strains, locus YMR263W, strain SAP30, active compounds read low 0.998 | S. cerevisiae deletion strains, locus YMR307W, strain GAS1, active compounds read low 0.972 | S. cerevisiae deletion strains, locus YNL067W, strain RPL9B, active compounds read low 1.01 | S. cerevisiae deletion strains, locus YNL071W, strain lat1, active compounds read low 1.03 | S. cerevisiae deletion strains, locus YNL128W, strain TEP1, active compounds read low 1.02 | S. cerevisiae deletion strains, locus YNL153C, strain GIM3, active compounds read low 1 | S. cerevisiae deletion strains, locus YNL183C, strain NPR1, active compounds read low 0.973 | S. cerevisiae deletion strains, locus YNL209W, strain ssb2, active compounds read low 1.02 | S. cerevisiae deletion strains, locus YNL233W, strain BNI4, active compounds read low 1.01 | S. cerevisiae deletion strains, locus YNL248C, strain rpa49, active compounds read low 1.01 | S. cerevisiae deletion strains, locus YNL250W, strain rad50, active compounds read low 1.02 | S. cerevisiae deletion strains, locus YNL271C, strain bni1, active compounds read low 1.02 | S. cerevisiae deletion strains, locus YNL298W, strain CLA4, active compounds read low 1.03 | S. cerevisiae deletion strains, locus YNL307C, strain MCK1, active compounds read low 1.02 | S. cerevisiae deletion strains, locus YNL322C, strain KRE1 (second series), active compounds read low 1.02 | S. cerevisiae deletion strains, locus YNR049C, strain mso1, active compounds read low 1.02 | S. cerevisiae deletion strains, locus YNR052C, strain pop2, active compounds read low 1.01 | S. cerevisiae deletion strains, locus YOL006C, strain TOP1, active compounds read low 0.836 | S. cerevisiae deletion strains, locus YOL012C, strain htz1 0.945 | S. cerevisiae deletion strains, locus YOL147C, strain pex11, active compounds read low 1.02 | S. cerevisiae deletion strains, locus YOR001W, strain rrp6, active compounds read low 1.01 | S. cerevisiae deletion strains, locus YOR061W, strain CKA2, active compounds read low 1.01 | S. cerevisiae deletion strains, locus YOR069W, strain VPS5, active compounds read low 1.01 | S. cerevisiae deletion strains, locus YOR070C, strain gyp1, active compounds read low 1.01 | S. cerevisiae deletion strains, locus YOR080W, strain dia2, active compounds read low 1.03 | S. cerevisiae deletion strains, locus YOR083W, strain WHI5, active compounds read low 0.989 | S. cerevisiae deletion strains, locus YOR106W, strain vam3, active compounds read low 0.988 | S. cerevisiae deletion strains, locus YOR136W, strain idh2, active compounds read low 1.02 | S. cerevisiae deletion strains, locus YOR144C, strain elg1, active compounds read low 1.01 | S. cerevisiae deletion strains, locus YOR184W, strain ser1, active compounds read low 1.01 | S. cerevisiae deletion strains, locus YOR231W, strain MKK1, active compounds read low 1.03 | S. cerevisiae deletion strains, locus YOR265W, strain rbl2, active compounds read low 1.01 | S. cerevisiae deletion strains, locus YOR290C, strain snf2, active compounds read low 1.02 | S. cerevisiae deletion strains, locus YOR316C, strain cot1, active compounds read low 1.01 | S. cerevisiae deletion strains, locus YPL051W, strain arl3, active compounds read low 1 | S. cerevisiae deletion strains, locus YPL078C, strain atp4, active compounds read low 1.02 | S. cerevisiae deletion strains, locus YPL106C, strain sse1, active compounds read low 1.04 | S. cerevisiae deletion strains, locus YPL240C, strain hsp82, active compounds read low 1 | S. cerevisiae deletion strains, locus YPL241C, strain CIN2, active compounds read low 1 | S. cerevisiae deletion strains, locus YPL256C, strain CLN2, active compounds read low 1.04 | S. cerevisiae deletion strains, locus YPR119W, strain clb2, active compounds read low 1.01 | S. cerevisiae deletion strains, locus YPR141C, strain kar3, active compounds read low 1.01 | S. cerevisiae deletion strains, locus YPR163C, strain tif3, active compounds read low 1.02 | S. cerevisiae deletion strains, locus YPR167C, strain met16, active compounds read low 1.02 | S. cerevisiae deletion strains, strain wtn01, active compounds read low 1.01 | S. cerevisiae strains, strain wild type, active compounds read low 1
